The record followed here is PubChem BioAssay (Tox21).

In experiment [1] the target is Acetylcholinesterase (Homo sapiens) (UniProt P22303). Put plainly: Acetylcholinesterase (AChE) small molecule antagonists: colormetric cell-based qHTS assay (AID 1347395). Note: nearly all actives have a fitted effect of over 30% in size. Note: potency is the fitted concentration of half-maximal effect. Put shortly:
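After overnight attachment at 37 C, SH-SY5Y cells get 30 min compound exposure; detection cocktail (acetylthiocholine, DTNB) then incubates 90 min at 37 C, and absorbance reflects AChE-generated thiocholine.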

Experiment [2] has the same target. Put plainly: Acetylcholinesterase (AChE) small molecule antagonists: enzyme-based qHTS assay (AID 1347397). Note: nearly all actives have a fitted effect of over 55% in size. Note: potency is the fitted concentration of half-maximal effect. The note with it: Potency: AChE enzyme activity inhibition; outcome: AChE enzyme activity inhibition. A digest of the protocol:
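Colorimetric DTNB read-out of thiocholine released from acetylthiocholine by recombinant human AChE (50 mU/mL as dispensed). Compounds were preincubated 30 min at RT before substrate/DTNB addition, with a 10 min RT reaction.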

The target is the same in experiment [3]. Put plainly: Acetylcholinesterase (AChE) small molecule antagonists: fluorescence cell-based qHTS assay (AID 1347398). Note: nearly all actives have a fitted effect of over 50% in size. Note: potency is the fitted concentration of half-maximal effect. The conditions noted are these: Potency: AChE activity; outcome: AChE activity. A digest of the protocol:
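SH-SY5Y, 2,000 cells/well, attached overnight; cmpd 30 min 37 C; acetylthiocholine/Thiolite Green cocktail 40 min RT; fluorescence Ex/Em 490/520 nm.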

The target is the same in experiment [4]. Put plainly: Acetylcholinesterase (AChE) small molecule antagonists: enzyme-based qHTS assay with human liver microsomes (AID 1347399). Note: nearly all actives have a fitted effect of over 60% in size. The note with it: Potency: qHTS inhibition; outcome: qHTS inhibition. A digest of the protocol: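 Recombinant human AChE (50 mU/mL in the enzyme mix) and human liver microsomes (0.25 mg/mL final) were preincubated with compound and NADPH (0.25 mg/mL final) for 30 min at 37 C. Acetylthiocholine/DTNB was then added; thiocholine was read colorimetrically after 10 min at room temperature.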

The structures appear in SMILES notation. Several values for one entry are separate records, joined by “and”; a condition that tells them apart may be missing. Identical values can stand only once. A number with no mark means an inactive call. Records with an inconclusive call do not appear. Activity calls are given as the source filed them. Calls come from the whole dose curve.
% is set by controls: 0 for no effect and ±100 for the full control effect.

Acetylcholinesterase (Homo sapiens), sequence (P22303 whole entry, looked up): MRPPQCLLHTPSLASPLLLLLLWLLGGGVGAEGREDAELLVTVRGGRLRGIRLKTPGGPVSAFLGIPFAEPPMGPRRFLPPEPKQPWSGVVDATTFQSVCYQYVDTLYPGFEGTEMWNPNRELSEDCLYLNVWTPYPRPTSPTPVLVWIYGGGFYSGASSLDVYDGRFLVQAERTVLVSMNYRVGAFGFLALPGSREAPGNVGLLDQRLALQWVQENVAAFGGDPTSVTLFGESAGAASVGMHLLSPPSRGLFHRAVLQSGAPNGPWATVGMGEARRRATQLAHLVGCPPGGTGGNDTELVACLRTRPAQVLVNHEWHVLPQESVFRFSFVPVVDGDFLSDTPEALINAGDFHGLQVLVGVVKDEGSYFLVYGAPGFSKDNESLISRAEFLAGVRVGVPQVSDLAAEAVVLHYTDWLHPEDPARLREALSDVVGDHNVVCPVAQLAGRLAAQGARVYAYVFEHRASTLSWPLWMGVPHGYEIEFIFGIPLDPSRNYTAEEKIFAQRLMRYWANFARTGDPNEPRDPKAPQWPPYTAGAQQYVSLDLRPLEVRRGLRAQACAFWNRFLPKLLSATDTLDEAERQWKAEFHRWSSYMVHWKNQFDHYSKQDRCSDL

Take `CC(=O)CCCCn1c(=O)c2c(ncn2C)n(C)c1=O`: the Potency result in experiment [1], in experiment [2], in experiment [3] and in experiment [4] was “inactive” throughout.
For `CCCN1C=CN(C)C1`, the Potency result in experiment [1], in experiment [2], in experiment [3] and in experiment [4] was “inactive” in each case.
`CC(C)CC(=O)O`: the Potency result in experiment [1], in experiment [2], in experiment [3] and in experiment [4] was “inactive” in each case.
With `CC(=O)c1ccc([N+](=O)[O-])cc1`, the Potency result in experiment [1], in experiment [2], in experiment [3] and in experiment [4] was “inactive” each time.
Take `O=C1CCCCCCCCCCOCCCCO1`: the Potency entry in experiment [1], in experiment [2], in experiment [3] and in experiment [4] was “inactive” throughout.
Take `Cc1cc(O)cc2c1O[C@](C)(CCC[C@H](C)CCC[C@H](C)CCCC(C)C)CC2`: the Potency entry in experiment [1], in experiment [2], in experiment [3] and in experiment [4] was “inactive” each time.
For `O[C@@H]([C@H](O)[C@H](O)CBr)[C@H](O)CBr`, the Potency entry in experiment [1], in experiment [2], in experiment [3] and in experiment [4] was “inactive” each time.
With `O=C(Oc1ccccc1)c1ccc(O)cc1`, the Potency result in experiment [1], in experiment [2], in experiment [3] and in experiment [4] was “inactive” each time.
Consider `CCCOCCC`, for which the Potency result in experiment [1], in experiment [2], in experiment [3] and in experiment [4] was “inactive” throughout.
In the case of `O=C1c2ccccc2Cc2ccccc21`, the Potency entry in experiment [1], in experiment [2], in experiment [3] and in experiment [4] was “inactive” throughout.
Consider `CC1=C(C/C=C(\C)CCC[C@H](C)CCC[C@H](C)CCCC(C)C)C(=O)c2ccccc2C1=O`, for which the Potency result in experiment [1], in experiment [2], in experiment [3] and in experiment [4] was “inactive” each time.
For `COC(=O)c1cccnc1`, the Potency entry in experiment [1], in experiment [2], in experiment [3] and in experiment [4] was “inactive” throughout.
With `C[C@@H]1CCN(C(=O)[C@H](CCCN=C(N)N)NS(=O)(=O)c2cccc3c2NC[C@H](C)C3)[C@@H](C(=O)O)C1`, the Potency result in experiment [1], in experiment [2], in experiment [3] and in experiment [4] was “inactive” in each case.
Turning to `CC1(C)C(=O)N(Cl)C(=O)N1Br`, the Potency result in experiment [1], in experiment [2], in experiment [3] and in experiment [4] was “inactive” each time.
Consider `NC(N)=NCCC[C@H](N)C(=O)O`, for which the activity, negative = inhibition in experiment [1] is 5.24% [at 10.5 µM]. The activity change, negative = inhibition is -0.554% [at 10.5 µM] in experiment [2], 6.4% [at 10.5 µM] in experiment [3] and -0.0087% [at 10.5 µM] in experiment [4].
Consider `NC[C@H](O)c1ccc(O)c(O)c1`, for which the Potency entry in experiment [1], in experiment [2], in experiment [3] and in experiment [4] was “inactive” in each case.
As for `CCCOc1ccccc1-c1nc2n[nH]nc2c(=O)[nH]1`, the Potency entry in experiment [1], in experiment [2], in experiment [3] and in experiment [4] was “inactive” throughout.
For the compound `Nc1ccc(N)c(Cl)c1`, the Potency in experiment [1] was 8.92 µM (active) and 22.4 µM (active); in experiment [2], 8.92 µM (active) and 8.94 µM (active); in experiment [3], 5.63 µM (active) and 10 µM (active). The Potency entry in experiment [4] is “inactive”.
As to `C/C=C/c1ccc(OCC)c(O)c1`, the Potency result in experiment [1], in experiment [2], in experiment [3] and in experiment [4] was “inactive” each time.
In the case of `OCCc1ccccc1`, the Potency entry in experiment [1], in experiment [2], in experiment [3] and in experiment [4] was “inactive” in each case.
Consider `CC(C)(c1cc(Br)c(O)c(Br)c1)c1cc(Br)c(O)c(Br)c1`, for which the Potency result in experiment [1], in experiment [3] and in experiment [4] was “inactive” throughout. Besides, in experiment [2], the Potency is 39.8 µM (active) and 70.8 µM (active) and 67.2 µM (active).
Take `Cc1ccc(C)c(OCCCC(C)(C)C(=O)O)c1`: the Potency result in experiment [1], in experiment [2], in experiment [3] and in experiment [4] was “inactive” throughout.
For `CC(O)CN` (centres undefined), the Potency entry in experiment [1], in experiment [2], in experiment [3] and in experiment [4] was “inactive” each time.
Regarding `CCCCCCCCCCCCCCCCI`, in experiment [1], the activity, negative = inhibition was 1.24% [at 23.6 µM]. Further, the activity change, negative = inhibition in experiment [2] was 1.36% [at 23.6 µM]; in experiment [3], 3.93% [at 23.8 µM]; in experiment [4], 0.294% [at 23.6 µM].
For the compound `CCC(C)(CCC(C)C)C(=O)[O-].CCC(C)(CCC(C)C)C(=O)[O-].[Zn+2]` (centres undefined), the Potency entry in experiment [1], in experiment [2], in experiment [3] and in experiment [4] was “inactive” each time.
Regarding `NS(=O)(=O)O`, the Potency result in experiment [1], in experiment [2], in experiment [3] and in experiment [4] was “inactive” in each case.
With `Cc1ccccc1C(OCCN(C)C)c1ccccc1` (centres undefined), the Potency result in experiment [1], in experiment [2], in experiment [3] and in experiment [4] was “inactive” in each case.
In the case of `COc1ccc(C)cc1[N+](=O)[O-]`, the Potency result in experiment [1], in experiment [2], in experiment [3] and in experiment [4] was “inactive” throughout.
Take `O=S(=O)(O)c1cc(Cl)c(Cl)cc1Cl`: the Potency entry in experiment [1], in experiment [2], in experiment [3] and in experiment [4] was “inactive” in each case.
With `CCCCCCCCCCCCCCCO`, the Potency entry in experiment [1], in experiment [2], in experiment [3] and in experiment [4] was “inactive” each time.
`CCNc1cc(O)ccc1C`: the Potency entry in experiment [1], in experiment [2], in experiment [3] and in experiment [4] was “inactive” throughout.
In the case of `S=C([S-])NCCNC(=S)[S-].S=C([S-])NCCNC(=S)[S-].[Mn+2].[Zn+2]`, the Potency in experiment [1] and in experiment [3] was 30.9 µM (active) in each case. The Potency result in experiment [2] and in experiment [4] was “inactive” each time.
Consider `CCCCC(CC)COC(=O)/C=C\C(=O)OCC(CC)CCCC` (centres undefined), for which the Potency entry in experiment [1], in experiment [2], in experiment [3] and in experiment [4] was “inactive” each time.
For the compound `O=c1cc[nH]c(=O)[nH]1`, the Potency entry in experiment [1], in experiment [2], in experiment [3] and in experiment [4] was “inactive” throughout.
For the compound `CC(C)C(=O)OC/C=C/c1ccccc1`, the Potency result in experiment [1], in experiment [2], in experiment [3] and in experiment [4] was “inactive” throughout.
With `CC(=O)Nc1ccc2c(c1)Cc1cc(NC(C)=O)ccc1-2`, the Potency result in experiment [1], in experiment [2], in experiment [3] and in experiment [4] was “inactive” each time.
